PglD DTNB = blocks C. jejuni PglD acetyltransferase activity | 0.098% of 360,000 active | purified PglD enzyme, DTNB colorimetric CoA detection | inhibition, % at 12.5 µM; in the data active means inhibition above about 16%, passing the limit was not always enough
ALR H2O2 inh = inhibitors of human sulfhydryl oxidase ALR. purified ALR, DTT oxidation, H2O2 HRP-luminol luminescence. 3.8% of 290,000 active. inhibition, % (test concentration not listed). P55789;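 active means mean replicate inhibition above about 79%, with every replicate also reaching it, limit read from the data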
ARNT-TACC3 inh = ARNT/TACC3 interaction disruption | AlphaScreen His-ARNT PAS-B/GST-TACC3 binding, luminescence; TACC3 fragment carries E629A point mutation | inhibition, % at 9.99 µM | 0.66% of 390,000 active;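 active means mean inhibition of replicates at least 50% and at least half of replicates each reaching 50%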;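 further: 0% = complete ARNT plus TACC3 wells and 100% = ARNT alone without TACC3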
PDI turbidity = blocks human protein disulfide isomerase activity | PDI insulin aggregation turbidity, A650, 90 min | inhibition, % at 10 µM | 0.052% of 350,000 active | AID 588391;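 active means mean inhibition across replicates of 30% or more, whatever share of single replicates reach that level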
NRP1-CendR mod = NRP-1/CendR interaction modulation | FAM-RPARPAR peptide binding to NRP-1, fluorescence polarization | O14786 | 0.85% of 360,000 active | AID 602438 | inhibition, % at 25 µM;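 active means inhibition or corrected inhibition above about 18%, plus a signal ratio from 0.5 to 1.5, limit read from the data, passing the limit was not always enough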
ERp5 inh = blocks human ERp5 reductase activity on insulin; 0.05% of 350,000 active; Q15084; ERp5 insulin aggregation, absorbance 650 nm, 90 min; AID 651711; inhibition, % at 9.99 µM;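 active means mean replicate inhibition above about 25%, with every replicate also reaching it, limit read from the data, passing the limit was not always enough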
* marks the source's active call; other numbers are inactive results; ? = inconclusive; / = no result shown. The entries come from a sample that favours hits as a whole.

SMILES | PglD DTNB | ALR H2O2 inh | ARNT-TACC3 inh | PDI turbidity | NRP1-CendR mod | ERp5 inh
O=C(C[C@@H]1CC[C@@H]2[C@H](COC[C@@H](O)CN2Cc2ccc(Oc3ccccc3)cc2)O1)N1CCCCC1 | -3.5 | / | -6.8 | / | / | -1.0
Cc1ccc(-c2nc(CS(=O)CC(=O)N3CCN(c4ccccc4)CC3)c(C)o2)cc1 (centres undefined) | -1.5 | 98.0* | -3.4 | -5.5 | 11.0 | 5.4
CCN(c1ccc(NC(=O)CCNC(=O)c2ccco2)cc1)C(C)C | -3.0 | 98.8* | / | 19.0 | -3.4 | -1.5
CC(C)N(CCCNC(=O)Cn1ncc2c([nH]c3ccccc32)c1=O)Cc1ccccc1 | 4.5 | -6.9 | 1.0 | -30.3 | 25.9* | 10.4
Cc1ccc(CCNC(=O)C2CCC(=O)N2Cc2ccc(F)cc2)cc1 (centres undefined) | -3.9 | -5.0 | 4.9 | 0.2 | -0.7 | 5.4
Cc1cccc(N2CCN(C(=O)NC3CCCCC3)CC2C)c1 (centres undefined) | 0.9 | 88.2* | -4.5 | -40.6 | 10.7 | 1.9
Cc1noc(C)c1NC(=O)N[C@H]1CC[C@@H](CC(=O)N2CCCCC2)O[C@@H]1CO | -2.6 | / | 4.6 | / | / | -3.9
O=C1N/C(=C/c2cccn2-c2ccccc2)C(=O)N1Cc1ccc(F)cc1 | 0.5 | / | -11.4 | -3.9 | -11.5 | /
O=C(O)CSC1CC(=O)N(c2ccc(Cl)c(Cl)c2)C1=O (centres undefined) | 3.5 | 97.5* | -6.3 | 3.4 | 12.3 | /
C[C@@H]1CN([C@@H](C)CO)C(=O)c2cc(NC(=O)CCCN(C)C)ccc2O[C@@H](C)CCCCO[C@@H]1CN(C)S(=O)(=O)c1ccccc1 | -1.6 | / | -5.7 | / | / | -0.5
COc1ccc(-c2csc3nc(-c4cccnc4)nc(Cl)c23)cc1OC | / | 97.6* | 6.8 | 0.3 | 4.6 | 4.6
O=C(NNc1ccc([N+](=O)[O-])cc1)c1ccco1 | 10.0 | 98.6* | / | 4.7 | 1.0 | -15.7
COc1ccc2c3c(n(C)c2c1)[C@@H](CO)N(C)CC31CN(C(=O)NC(C)C)C1 | / | / | / | / | / | -4.0
CN(CCCNC(=O)C1CCC(=O)N1Cc1ccc(F)cc1)c1ccccc1 (centres undefined) | 6.3 | 98.6* | -5.5 | -4.8 | -4.4 | 17.1
NC(=O)c1ccsc1NC(=O)COC(=O)c1cccnc1Cl | -0.7 | 94.1* | -1.4 | 2.3 | -11.7 | 5.2
C/C(CC(=O)Nc1ccc(N(C)C)cc1)=N\NC(=O)c1ccccc1Cl | 9.7 | / | / | -2.2 | -2.6 | -0.3
O=C(CSc1nnc(CSc2nc3ccccc3s2)o1)NC1CCCCC1 | -7.3 | -7.6 | -1.7 | -5.9 | -6.9 | /
CC1CCC(C(C)C)C(OCC(O)C[N+]2(C)CCCCC2)C1 (centres undefined) | -8.2 | 99.3* | 1.8 | 6.1 | 2.6 | 0.1
CC(=O)Nc1ccc(N2CCCCC2)cc1 | 6.1 | 99.0* | -3.3 | -0.1 | -1.2 | /
COc1ccc(/C=N/NC(=O)c2nn(C)cc2Br)cc1CSCc1ccco1 | -3.1 | 98.4* | 4.3 | 2.5 | 6.0 | -15.4
Cc1cccc(S(=O)(=O)N2CC[C@@H]3[C@@H](CO)N(C)c4ccc(-c5ccccc5F)cc4[C@@H]32)c1 | -7.6 | / | 6.5 | / | / | -7.9
CCCNC(=O)N1CC2(C1)[C@@H](c1ccccc1)[C@@H](CO)N2CC1CC1 | / | / | / | / | / | -1.2
CCc1cc2c(Nc3ccccc3O)nc(C)nc2s1 | -2.1 | 5.1 | -8.6 | 1.9 | 5.4 | 5.1
O=c1nc2c(O)cccn2c2c1c(=O)[nH]c1ccccc12 | -9.5 | / | 26.4 | 4.4 | 48.0* | -6.2
COc1ccc(Nc2nc3c(C)cccc3cc2C#N)cc1 | / | -6.4 | -7.5 | 1.9 | 38.0* | 0.6
SMILES | PglD DTNB | ALR H2O2 inh | ARNT-TACC3 inh | PDI turbidity | NRP1-CendR mod | ERp5 inh
Cc1ccc(S(=O)(=O)Nc2ccc3c(c2)C(=O)N([C@@H](C)CO)C[C@@H](C)[C@@H](CN(C)S(=O)(=O)c2ccccc2)OCCCC[C@@H](C)O3)cc1 | -1.3 | / | -2.0 | / | / | -0.2
O=C(COc1ccccc1)Nc1nnc(-c2ccco2)o1 | 0.2 | ? | 74.1* | -0.5 | 2.4 | 5.0
O=C(CS)Nc1ccc2ccccc2c1 | -2.1 | 97.1* | -10.4 | 1.4 | -0.9 | -1.1
COc1cc(/C=C2\C(=N)N3N=CSC3=NC2=O)ccc1OS(=O)(=O)c1ccccc1 | 1.7 | 98.0* | 2.1 | 1.6 | -50.8 | 15.4
O=C(N[C@@H]1CC[C@H](CCn2cc(-c3cccnc3)nn2)O[C@@H]1CO)c1ccccc1F | 1.6 | / | -2.3 | / | / | -2.0
COc1ccc(S(=O)(=O)N(C)C[C@@H]2Oc3ccc(NS(=O)(=O)c4ccc(C)cc4)cc3CC(=O)N([C@H](C)CO)C[C@H]2C)cc1 | -0.3 | / | -3.4 | / | / | /
COc1ccc(CN(CCC(c2ccccc2)c2ccc(OC(C)C)cc2)C(=O)CCl)cc1OC (centres undefined) | -1.7 | 3.5 | -2.4 | 85.9* | -10.6 | /
Cc1ccc(/C=C/C(=O)c2ccccc(=O)c2O)cc1C | / | 95.7* | -5.0 | -2.2 | -41.8 | -1.1
CN(C)c1ccc(/C=N/O)cc1 | / | 98.8* | 2.6 | 9.5 | 3.7 | -0.6
C[C@@H]1CN([C@@H](C)CO)C(=O)c2cc(NS(=O)(=O)c3ccc(Cl)cc3)ccc2O[C@@H]1CN(C)C | -16.1 | / | 19.7 | / | / | -9.2
Cc1csc(SCC(=O)Nc2oc(C)c3c(C)n[nH]c(=O)c23)n1 | / | 25.1 | 4.0 | -7.4 | 3.0 | -4.3
CC(=O)N1CCN(c2nnc(-c3ccccc3)c3ccccc23)CC1 | 1.0 | 1.2 | -25.3 | -7.3 | -4.5 | 2.1
S=C(c1ccc(N2CCCC2)cc1)N1CCCCC1 | 1.6 | 98.6* | / | -22.4 | -13.5 | /
COc1ccc2[nH]cc(/C=N/NS(=O)(=O)c3ccc(C)cc3)c2c1 | / | / | 7.0 | -1.4 | 1.1 | 6.2
CC(=N\Nc1ccc(Cl)cc1)/C(=N/O)C(=O)Nc1ccccc1 | 13.9 | 98.7* | 0.2 | -8.1 | -0.2 | /
C[C@@H]1CCCCO[C@@H](CN(C)Cc2ccc(C(=O)Nc3ccccc3N)cc2)[C@@H](C)CN([C@H](C)CO)C(=O)c2cc(NS(=O)(=O)c3cn(C)cn3)ccc2O1 | / | / | / | / | / | -7.4
C[C@H](CO)N1C[C@H](C)[C@@H](CN(C)Cc2ccc(C(=O)Nc3ccccc3N)cc2)Oc2ccc(NC(=O)Cn3cnnn3)cc2C1=O | 0.3 | / | -0.9 | / | / | -2.1
CN(C)C(=O)[C@@H]1[C@@H](CO)[C@@H]2Cn3c(ccc(/C=C/c4ccccc4)c3=O)[C@@H]2N1C(=O)c1cnccn1 | 1.6 | / | -1.3 | / | / | 2.6
Nc1ccc2c(O)cc(S(=O)(=O)O)cc2c1 | 8.5 | / | 33.0 | -9.5 | 27.8* | -16.8
Cc1ccc(S(=O)(=O)Nc2ccc3c(c2)C(=O)N([C@@H](C)CO)C[C@@H](C)[C@H](CN(C)Cc2ccc(C(F)(F)F)cc2)OCCCC[C@@H](C)O3)cc1 | -0.2 | / | 3.6 | / | / | 4.0
C[C@@H]1CN([C@@H](C)CO)C(=O)c2cc(NC(=O)Cc3ccccc3)ccc2O[C@@H]1CN(C)Cc1ccc(Cl)c(Cl)c1 | 42.2 | / | -0.5 | / | / | 1.5
COc1cc(/C=C2\SC(=O)NC2=O)ccc1Oc1ccc([N+](=O)[O-])cn1 | 9.0 | 97.5* | / | 5.9 | -20.1 | -4.6
